High-throughput results deposited in PubChem by The Scripps Research Institute Molecular Screening Center.
PP5 inh = PP5 phosphatase inhibitors, primary screen, biochemical, fluorescence | hit rate 0.18% among 320,000 | purified PP5c, OMFP substrate fluorescence | inhibition, % at 6.7 µM;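 active = inhibition above the campaign's mean inhibition across all tested compounds plus 3 SD, cut at about 9.5% in these data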
MsrA inhibitor = bovine MsrA enzyme inhibitors, primary screen, biochemical, absorbance, HTS; purified bovine MsrA, absorbance read-out; inhibition, % at 15.5 µM; hit rate 0.75% among 360,000; Methionine sulfoxide reductase A (Bos taurus)
PP1 inh = PP1-alpha phosphatase inhibitors, primary screen, counter-screen for PP5 inhibitor project, biochemical, fluorescence, OMFP substrate, single point. purified PP1alpha. Serine/threonine-protein phosphatase PP1-alpha catalytic subunit (Homo sapiens), P62136. inhibition, % at 6.7 µM. hit rate 0.9% among 320,000. AID 2235, 2010;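 active = inhibition above the mean inhibition of all tested compounds plus 3 SD, computed separately for each screening campaign, cut at about 15% in these data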
Target sequence (P62136 whole entry, looked up): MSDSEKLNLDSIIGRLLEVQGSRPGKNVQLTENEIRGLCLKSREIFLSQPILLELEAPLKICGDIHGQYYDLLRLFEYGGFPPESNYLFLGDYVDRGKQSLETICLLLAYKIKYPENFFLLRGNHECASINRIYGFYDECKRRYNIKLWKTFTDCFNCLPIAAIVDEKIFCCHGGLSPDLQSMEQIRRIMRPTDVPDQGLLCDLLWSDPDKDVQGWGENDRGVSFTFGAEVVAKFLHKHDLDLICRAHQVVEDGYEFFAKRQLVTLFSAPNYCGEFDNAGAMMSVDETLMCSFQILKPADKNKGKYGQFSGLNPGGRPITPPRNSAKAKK
ZTA counter = ZTA (EBV) inhibition in EBNA-1 counter-screen; P03206; ZTA-DNA binding, fluorescence polarization; inhibition, % at 11 µM; AID 2234; hit rate 0.15% among 320,000; in the data active = inhibition above about 33%
Target sequence (P03206 whole entry, looked up): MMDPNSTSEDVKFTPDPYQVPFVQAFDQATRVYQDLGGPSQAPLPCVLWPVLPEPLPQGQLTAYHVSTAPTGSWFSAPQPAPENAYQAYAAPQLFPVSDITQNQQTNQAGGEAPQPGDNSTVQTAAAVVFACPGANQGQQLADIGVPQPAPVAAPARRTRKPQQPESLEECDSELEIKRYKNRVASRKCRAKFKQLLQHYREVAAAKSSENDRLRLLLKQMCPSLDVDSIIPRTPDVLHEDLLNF
EBNA-1 inhibitor = EBNA-1 DNA-binding inhibitors, primary screen, biochemical, fluorescence polarization. inhibition, % at 14.8 µM. hit rate 0.34% among 300,000; in the data active = inhibition above about 28%
MsrA act = bovine MsrA enzyme activators, primary screen, biochemical, absorbance, HTS; purified bovine MsrA, absorbance read-out; activation, % at 10.6 µM; hit rate 0.3% among 360,000; AID 602163, 2012; in the data active = activation above about 7.5%
EBNA-1 inh conf = EBNA-1 DNA-binding inhibitors, retest, confirmation, biochemical, fluorescence polarization, triplicate; shares compounds with EBNA-1 inhibitor; Recombinant EBNA-1 DBD, Cy5-DNA fluorescence polarization; inhibition, % at 14.8 µM; hit rate 35% among 830;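 active = mean inhibition across replicates above a set limit taken from the earlier primary screen, cut at about 28% in these data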
ZTA counter trip = EBV Zta DNA binding inhibitors, counter-screen for EBNA-1 inhibitor project, biochemical, fluorescence polarization, triplicate; shares compounds with EBNA-1 inhibitor; AID 2328, 2010; inhibition, % at 11.1 µM; 830 tested, under 10 active; Zta-ZRE DNA binding, Cy5 fluorescence polarization;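 active = mean inhibition over triplicates above a set limit taken from the primary EBNA-1 screen, cut at about 37% in these data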;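 note: purified full length Zta protein with Cy5 labeled ZRE DNA probe; inhibitors lower polarization by freeing the labeled DNA probe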
PP1 inh confirm = PP1 phosphatase inhibitors, confirmation, biochemical, fluorescence, OMFP substrate, triplicate. shares compounds with PP1 inh. purified PP1alpha. inhibition, % at 6.7 µM. hit rate 52% among 1,900;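 active = mean PP1 inhibition above a set limit taken from the earlier primary screen, cut at about 15% in these data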
PP5 counter = PP5 phosphatase inhibition by PP1 hits, confirmation, counter-screen for PP1 inhibitor project, biochemical, fluorescence, triplicate | hit rate 4% among 1,900 | purified PP5c, OMFP fluorescence | inhibition, % at 6.7 µM | shares compounds with PP1 inh;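 active = mean PP5 inhibition over triplicate wells above about 9.5% taken from the earlier PP1 screen, limit read from the data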
MsrA activ conf = bovine MsrA activators, retest, confirmation, biochemical, absorbance, HTS; shares compounds with MsrA act; purified bovine MsrA, absorbance read-out; activation, % at 10.6 µM; hit rate 12% among 1,000; AID 602270, 2012; in the data active = activation above about 4%;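 note: enzyme coupled to thioredoxin and thioredoxin reductase with NADPH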
MsrA conf = bovine MsrA inhibitors, retest, confirmation, biochemical, absorbance, HTS | inhibition, % at 15.5 µM | purified bovine MsrA, absorbance read-out | AID 651822, 2012 | shares compounds with MsrA inhibitor | hit rate 41% among 2,300;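 note: coupled to thioredoxin reductase with NADPH and selenocystamine and DMSO as substrate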
Hits are given with their value; – = inactive; · = no result given. In the library only some 2.3% were active in any assay of this set; here they are far more common. Cut-off read from the data, not from the text of the source, unless noted: active = inhibition above about 4.5%; inactive = the rest.

SMILES | PP5 inh | MsrA inhibitor | PP1 inh | ZTA counter | EBNA-1 inhibitor | MsrA act | EBNA-1 inh conf | ZTA counter trip | PP1 inh confirm | PP5 counter | others
COc1ccc2cc(-c3ccccc3)c(=O)oc2c1 | – | – | – | – | – | – | · | · | · | ·
O=C(N/N=C/c1cccc([N+](=O)[O-])c1)c1cc(-c2ccc3c(c2)OCO3)n[nH]1 | – | – | 20 | – | 62 | – | – | – | 25 | –
CC(C)=NOC(=O)c1ccc(-c2ccccc2)cc1 | – | – | – | – | – | – | · | · | · | ·
NS(=O)(=O)c1ccc(NC(=O)/C=C/c2cccs2)cc1 | – | 8.2 | – | – | 55 | – | – | – | · | · | MsrA conf=5.1
CCOC(=O)c1sc(N2C(=O)C(O)=C(C(=O)c3ccc(C)o3)C2c2cccc([N+](=O)[O-])c2)nc1C (stereo unspecified) | – | – | 35 | – | 33 | – | – | – | 21 | –
Cc1ccc2[nH]c(O)c(N=NC(=O)c3ccc(NS(=O)(=O)c4cccs4)cc3)c2c1 | – | – | – | – | – | – | · | · | · | ·
COc1ccc(C(CNC(=O)COc2cccc(C(F)(F)F)c2)N2CCCC2)cc1 (stereo unspecified) | – | – | – | – | · | – | · | · | · | ·
O=C(O)c1ccccc1N=Nc1ccc(O)cc1 | – | – | – | – | – | – | · | · | · | ·
C[C@@H]1CN([C@@H](C)CO)C(=O)c2cc(Br)cnc2O[C@H]1CN(C)Cc1cccc(C(=O)O)c1 | · | – | · | · | · | – | · | · | · | ·
CCN(CC)C(=O)c1sc(NC(=O)c2ccc(OC)c([N+](=O)[O-])c2)c(C#N)c1C | – | · | – | – | – | · | · | · | · | ·
CC(NC(=O)Cn1cccc1C(=O)c1ccccc1)c1ccccc1 (stereo unspecified) | – | – | – | – | – | 11.8 | · | · | · | · | MsrA activ conf=–
CCCn1c(C)cc(-c2csc(N)n2)c1C | – | – | – | – | – | – | · | · | · | ·
COc1ccc(Cc2nnc(NC(=O)Nc3ccccc3F)s2)cc1OC | – | – | – | – | 37 | 11 | 71 | – | · | · | MsrA activ conf=–
O=C(N/C(=C/c1ccc(Br)cc1)c1nc2ccccc2[nH]1)c1ccco1 | – | 5.9 | – | – | 31 | – | 82 | – | · | · | MsrA conf=–
CCCOc1ccc(C(=O)Nc2ccc3c(c2)OCCO3)cc1 | – | – | – | – | – | – | · | · | · | ·
Cc1cccc(NC(=O)CN2C(=O)N/C(=C\c3ccc(N4CCOCC4)cc3)C2=O)c1 | – | – | 20 | – | 34 | – | – | – | 25 | –
Cc1ccc(C)c(NC(=O)Cn2nc(-c3ccccc3)nc2-c2ccccc2)c1 | – | – | 20 | – | 50 | – | – | – | 24 | –
Cc1nnc(SCC(=O)NC(=O)Nc2ccc3c(c2)OCCO3)n1N | – | – | – | – | – | – | · | · | · | ·
CCc1c(C(=O)N2CCCN(C)CC2)csc1C | – | – | – | – | – | – | · | · | · | ·
Cc1cc2ccccc2n2c(SCC(=O)NCC3CCCO3)nnc12 (stereo unspecified) | – | – | – | – | – | · | · | · | · | ·
O=C(CSc1nc2ccc(NC(=O)CSc3nnnn3-c3ccccc3)cc2s1)Nc1ccccc1 | – | – | 20 | – | 49 | – | 61 | – | 26 | –
CCOC(=O)N1CCN(C(=O)C[C@@H]2C[C@@]3(C(=O)OC)CCCCC=C3N(CCc3ccc(OC)c(OC)c3)C2=O)CC1 | · | – | · | · | · | · | · | · | · | ·
O=C(Nc1ccc2oc(-c3cccnc3)nc2c1)c1ccc2c(c1)OCCO2 | – | – | 30 | – | 41 | – | – | – | – | –
O=c1c(C(c2ccccc2)c2c(O)sc3ccccc3c2=O)c(O)sc2ccccc12 | – | – | 25 | – | 60 | – | 38 | 39 | 31 | –
N#Cc1c(-c2ccccc2)nc(SCC(=O)N(c2ccccc2)c2ccccc2)[nH]c1=O | – | – | – | – | – | – | · | · | · | ·
SMILES | PP5 inh | MsrA inhibitor | PP1 inh | ZTA counter | EBNA-1 inhibitor | MsrA act | EBNA-1 inh conf | ZTA counter trip | PP1 inh confirm | PP5 counter | others
C=CCN1[C@@H](C)[C@H](c2ccccc2)Oc2cccc(NCCc3ccccc3)c2S1(=O)=O | · | – | · | · | · | · | · | · | · | ·
COc1cc(Cn2c(N)c(C#N)c3nc4ccccc4nc32)cc(OC)c1 | – | – | 18 | – | 92 | – | – | – | – | –
CC(/C=C1\SC(=S)N(c2ccc(C(=O)O)cc2)C1=O)=C\c1ccccc1 | – | – | 44 | – | 36 | – | – | – | 31 | –
O=C(Nc1cccc(NC(=O)c2cccs2)c1)c1ccc2c(c1)OCCO2 | – | – | – | – | – | – | · | · | · | ·
CCCc1nc(N2CCOCC2)c(C#N)c2c1CCCC2 | – | – | – | – | – | – | · | · | · | ·
O=S(=O)(Nc1nc2ccccc2nc1Nc1cccc(S(=O)(=O)N2CCCCC2)c1)c1ccccc1 | 9.8 | – | 25 | – | 37 | – | – | – | 20 | –
COc1ccccc1NS(=O)(=O)c1cccc(-n2c(O)c(C=Nc3ccccc3C(=O)O)c3ccccc3c2=O)c1 | – | – | 23 | – | 36 | – | – | – | – | –
N=C1/C(=C\c2ccc(-c3cccc(C(=O)O)c3)o2)C(=O)N=C2SC=C(c3ccccc3)N12 | – | – | 45 | – | 32 | – | 36 | – | 32 | –
